Our source for the Potency values is PubChem BioAssay (NCATS).

Records with an inconclusive call do not appear. Active and inactive are the calls of the source. Calls come from the whole dose curve; as a rule, active = well fitted inhibition curve with a large enough effect; inconclusive = small, poorly fitted or top-dose-only effect; inactive = flat fitted curve, though single readings scatter.

Common to all, as to experiment: qHTS profiling for inhibitors of Plasmodium falciparum proliferation (AID 504749); note: nearly all actives have a fitted effect of over 60% in size
What all share (conditions): P. falciparum in erythrocytes, SYBR Green DNA, 72 h; series mostly up to 28.7 µM
A general note: qHTS replaces the single test concentration by a dilution series.

The subject of one test is CP325. The essentials: (§1)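 Readout was DNA-dye fluorescence from lysed cultures, ex 485/em 535 nm. Parasitized red cells had grown 72 h with compound; data scaled between 0.29 uM artemisinin and DMSO wells and corrected using vehicle-only plates.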
A further test concerns CP329. The essentials:
as §1

The subject of another test is CP335. The essentials:
as §1

Another test concerns DFO2036. The essentials:
as §1

A further test relates to DIV14. An outline of the steps:
as §1

The next test relates to DIV17. An outline of the steps: as §1
The next test has as its system DIV30. The essentials: as §1
The next test concerns Dd2. The essentials: as §1
The next test deals with ECU. An outline of the steps: as §1
For another test, the system named is FAB9. An outline of the steps:
as §1

Another test concerns GB4. The essentials: as §1
Another test relates to HB3. An outline of the steps: as §1
The subject of a further test is ICS. The essentials:
as §1

A further test relates to JCK. The essentials: as §1
In another test the test system is N140. An outline of the steps:
as §1

For another test, the system named is P93_24. An outline of the steps:
as §1

Another test deals with P94_40. An outline of the steps:
as §1

In another test the test system is PAD. An outline of the steps:
as §1

In the next test the test system is PC15. The essentials: as §1
The next test relates to PC26. The essentials:
as §1
Potency is the fitted concentration of half-maximal effect.

`Cc1ccc(C(=O)c2ccc(CC(=O)O)n2C)cc1`: the Potency entry in the test with CP325, in the test with CP329, with CP335, with DFO2036, with DIV14 and in the test with DIV17 was “inactive” throughout. Also, the Potency result in the test on DIV30, with Dd2, with ECU, in the test on FAB9, in the test with GB4 and with HB3 was “inactive” throughout. Further, the Potency result with ICS, with JCK, in the test on N140, in the test on P93_24, in the test with P94_40 and with PAD was “inactive” throughout. Also, the Potency entry with PC15 and with PC26 was “inactive” each time.

As for `CC1OC1P(=O)(O)O` (stereo not given), the Potency result with CP325, in the test with CP329, with CP335, in the test on DFO2036, in the test with DIV14 and with DIV17 was “inactive” each time. For the same molecule, the Potency entry in the test on DIV30, with Dd2, in the test on ECU, in the test with FAB9, in the test on GB4 and with HB3 was “inactive” throughout. The Potency entry in the test with ICS, with JCK, with N140, in the test on P93_24, in the test with P94_40 and in the test with PAD was “inactive” each time. The Potency entry with PC15 and in the test on PC26 was “inactive” in each case.

In the case of `Nc1c(CC(=O)O)cccc1C(=O)c1ccc(Br)cc1`, the Potency result in the test on CP325, with CP329, with CP335, in the test on DFO2036, with DIV14 and in the test with DIV17 was “inactive” throughout. Moreover, the Potency entry with DIV30, in the test on Dd2, with ECU, in the test with FAB9, with GB4 and in the test on HB3 was “inactive” in each case. Besides, the Potency entry in the test on ICS, in the test with JCK, in the test with N140, in the test with P93_24, in the test on P94_40 and with PAD was “inactive” throughout. Moreover, the Potency entry in the test on PC15 and with PC26 was “inactive” in each case.

Take `CCCCCCOc1ccccc1C(N)=O`: the Potency entry in the test on CP325, in the test with CP329, in the test on CP335, with DFO2036, with DIV14 and with DIV17 was “inactive” each time. In addition, the Potency result in the test with DIV30, in the test with Dd2, with ECU, with FAB9, in the test on GB4 and in the test on HB3 was “inactive” each time. In addition, the Potency result in the test with ICS, in the test on JCK, in the test on N140, in the test on P93_24, with P94_40 and with PAD was “inactive” each time. In addition, the Potency result with PC15 and in the test on PC26 was “inactive” throughout.

With `CCC1C(=O)OCC1Cc1cncn1C` (stereo not given), the Potency entry with CP325, in the test with CP329, in the test on CP335, in the test on DFO2036, in the test with DIV14 and with DIV17 was “inactive” in each case. Moreover, the Potency result with DIV30, in the test with Dd2, with ECU, in the test with FAB9, with GB4 and in the test with HB3 was “inactive” each time. The Potency entry with ICS, in the test on JCK, in the test on N140, in the test with P93_24, with P94_40 and in the test with PAD was “inactive” throughout. Moreover, the Potency entry in the test on PC15 and in the test with PC26 was “inactive” each time.

For the molecule `O=C(O)COc1ccc(C(=O)c2cccs2)c(Cl)c1Cl`, the Potency entry with CP325, in the test on CP329, with CP335, in the test with DFO2036, with DIV14 and with DIV17 was “inactive” in each case. Moreover, the Potency entry in the test with DIV30, with Dd2, with ECU, in the test on FAB9, in the test on GB4 and with HB3 was “inactive” throughout. In addition, the Potency entry with ICS, in the test on JCK, in the test on N140, in the test with P93_24, in the test on P94_40 and in the test with PAD was “inactive” in each case. The Potency entry with PC15 and in the test with PC26 was “inactive” each time.

In the case of `c1ccc2sc(SSc3nc4ccccc4s3)nc2c1`, the Potency entry with CP325, in the test on CP329, with CP335, with DFO2036, in the test with DIV14 and in the test on DIV17 was “inactive” in each case. Further, the Potency entry with DIV30, in the test with Dd2, in the test on ECU, in the test with FAB9, with GB4 and in the test on HB3 was “inactive” in each case. For the same molecule, the Potency result in the test on ICS, in the test on JCK, with N140, in the test with P93_24, in the test with P94_40 and with PAD was “inactive” throughout. Also, the Potency entry in the test with PC15 and in the test with PC26 was “inactive” in each case.

As for `[O-][n+]1ccccc1SSc1cccc[n+]1[O-]`, the Potency in the test on CP325 is 953 nM (active); in the test with CP329 it was 1350 nM (active); with CP335, 601 nM (active); in the test on DFO2036 it was 891 nM (active); in the test on DIV14, 757 nM (active); with DIV17 it was 536 nM (active). Besides, the Potency is 1200 nM (active) in the test on DIV30; 891 nM (active) in the test with Dd2; 1120 nM (active) with ECU; 1580 nM (active) in the test on FAB9; 757 nM (active) with GB4; 891 nM (active) in the test on HB3. Also, the Potency with ICS was 794 nM (active); in the test with JCK, 4470 nM (active); in the test with N140 it was 708 nM (active); with P93_24, 1000 nM (active); in the test with P94_40, 794 nM (active); in the test on PAD, 891 nM (active). Moreover, the Potency with PC15 is 2240 nM (active); in the test on PC26 it was 1510 nM (active).

As for `Nc1ccc(C(=O)O)c(O)c1`, the Potency entry in the test with CP325, with CP329, in the test on CP335, in the test with DFO2036, in the test on DIV14 and in the test with DIV17 was “inactive” each time. Besides, the Potency result with DIV30, with Dd2, in the test with ECU, in the test with FAB9, in the test on GB4 and in the test with HB3 was “inactive” throughout. Moreover, the Potency result in the test with ICS, in the test on JCK, with N140, in the test on P93_24, with P94_40 and with PAD was “inactive” in each case. In addition, the Potency result in the test with PC15 and in the test on PC26 was “inactive” each time.

Take `COc1cc2c3cc1Oc1cc(ccc1O)C[C@@H]1c4c(cc(OC)c(O)c4Oc4ccc(cc4)C[C@@H]3N(C)CC2)CC[N+]1(C)C`: the Potency entry in the test with CP325, in the test with CP329, in the test on CP335, with DFO2036, in the test with DIV14 and in the test on DIV17 was “inactive” each time. In addition, the Potency entry in the test on DIV30, in the test on Dd2, in the test on ECU, with FAB9, in the test on GB4 and in the test with HB3 was “inactive” in each case. For the same molecule, the Potency result in the test on ICS, with JCK, in the test with N140, in the test with P93_24, in the test with P94_40 and in the test on PAD was “inactive” each time. Besides, the Potency result in the test on PC15 and in the test on PC26 was “inactive” throughout.

For `O=C(O)[C@H](CC(=O)N1C[C@H]2CCCC[C@H]2C1)Cc1ccccc1`, the Potency entry with CP325, in the test on CP329, in the test on CP335, in the test on DFO2036, in the test with DIV14 and in the test on DIV17 was “inactive” throughout. Moreover, the Potency entry in the test with DIV30, with Dd2, in the test with ECU, with FAB9, in the test on GB4 and with HB3 was “inactive” each time. For the same molecule, the Potency entry with ICS, in the test with JCK, with N140, in the test with P93_24, with P94_40 and in the test with PAD was “inactive” throughout. The Potency entry with PC15 and in the test with PC26 was “inactive” throughout.

As for `CCCCCC[C@@H](O)C/C=C\CCCCCCCC(=O)O`, the Potency result with CP325, in the test on CP329, in the test with CP335, in the test on DFO2036, in the test on DIV14 and in the test with DIV17 was “inactive” throughout. The Potency result with DIV30, with Dd2, with ECU, in the test with FAB9, in the test on GB4 and in the test with HB3 was “inactive” each time. Besides, the Potency result in the test with ICS, in the test on JCK, with N140, with P93_24, with P94_40 and in the test on PAD was “inactive” throughout. In addition, the Potency result in the test with PC15 and in the test on PC26 was “inactive” each time.

Consider `C#C[C@]1(O)CC[C@H]2[C@@H]3CCc4cc(O)ccc4[C@H]3CC[C@@]21C`, for which the Potency result in the test with CP325, in the test on CP329, in the test on CP335, in the test on DFO2036, in the test on DIV14 and with DIV17 was “inactive” in each case. For the same molecule, the Potency entry in the test on DIV30, in the test on Dd2, in the test with ECU, in the test with FAB9, in the test with GB4 and with HB3 was “inactive” in each case. Also, the Potency entry in the test with ICS, in the test on JCK, with N140, in the test with P93_24, in the test with P94_40 and with PAD was “inactive” throughout. The Potency entry in the test on PC15 and in the test with PC26 was “inactive” in each case.
